# Experimental data taken from PubChem BioAssay (NCI).
# The panel holds about 79,000 compounds, 15% with a hit somewhere; the sample as a whole holds those more often. Values without a mark were called inactive. Activity calls are given as the source filed them. Rule as the data show it: active = growth inhibition above about 70%; inactive = the rest.
# Assay: NCI Yeast Anticancer Drug Screen. Data for the rad18 strain (AID 177)
# Conditions: S. cerevisiae rad18 mutant growth inhibition, hits give high values
# Protocol: Growth inhibition of yeast strains with defined genetic alterations is measured as a screen for potential anti-cancer activity. Selected strains with alterations in DNA damage repair or cell cycle control were exposed to compounds and growth inhibition was measured relative to vehicle treated controls. The strain used in this assay is rad18
Structure (SMILES),growth inhibition (at 1.2 µM) [%],growth inhibition (at 3.7 µM),growth inhibition (at 11.0 µM),growth inhibition (at 33.0 µM),growth inhibition (at 100.0 µM)
c1ccc(CCN2CCc3ccccc3C2)cc1,0,1%,8%,13%,10%
CCCC(=O)Oc1c(C)cc([N+](=O)[O-])cc1[N+](=O)[O-],5,20%,98% (active),99% (active),99% (active)
CCCCC(CC)C(=O)[O][Sn]([CH2]CCC)([CH2]CCC)[O]C(=O)C(CC)CCCC (stereo not given),-2,0%,46%,91% (active),97% (active)
COc1cc(/C=C2\CCC/C(=C\c3ccc(O)c(OC)c3)C2=O)ccc1O,-7,5%,3%,1%,-7%
CC(C)OC(=O)c1ccc(CCc2cc(O)c(Br)cc2O)cc1,20,24%,59%,96% (active),93% (active)
CCCCOCn1c(=O)[nH]c(=O)c2cc(Br)ccc21,-19,-5%,-1%,9%,38%
CCCCCCCCCCCC1N=C(N)NC(CCCO)=C1C(=O)OC (stereo not given),67,99% (active),99% (active),99% (active),98% (active)
CCOC1(c2cccc([N+](=O)[O-])c2)c2ccccc2Oc2ccccc21,-1,1%,-12%,-9%,12%
